# High-throughput results from PubChem.
# An excerpt weighted towards active compounds, which were near 1.5% of everything screened.
# RECQ1 helicase = RECQ1 (human) helicase inhibition. P46063. RECQ1 DNA unwinding, red fluorescence kinetic read. Potency, µM (doses to about 57.3 µM), for inactives: top-dose activity, negative = inhibition, usual class: inhibitors. 0.54% of 240,000 active;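 also: potency is read from the fitted curve at half-maximal effect; plate controls were vehicle for no effect and no enzyme for full effect; nearly all actives have a fitted effect of over 30% in size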
#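 50 nM RECQ1T1 preincubated 15 min with compound in Tris pH 8.0 buffer with MgCl2, DTT, Tween-20 and 2.5 ug/ml poly(dI-dC); started with 200 nM TAMRA/BHQ-2 forked duplex and 2 mM ATP. Unwinding read as fluorescence (525/598 nm), two reads 2 h apart.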
# BLM inh = Bloom syndrome helicase (human) inhibition. P54132. recombinant BLM DNA unwinding, fluorescence dequenching. Potency, µM (series often up to 56.1 µM), inactives show at the highest dose activity change, negative = inhibition, hits mostly inhibitors. 0.2% of 350,000 active;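 also: potency is read from the fitted curve at half-maximal effect; plate controls were vehicle for no effect and no enzyme for full effect; nearly all actives have a fitted effect of over 35% in size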
# PI5P4Ka inh = PI5P4K alpha (human) kinase inhibition | P48426 | PI5P4Kalpha enzyme, ADP-Glo luminescence, 60 min; hits give low values | max response, % | 1.2% of 330,000 active; active = max response of -50% or lower; inconclusive = between -30% and -50%; inactive = -30% or higher; also: value at the top dose of about 77 µM
#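 Controls without substrate or without enzyme flank wells where PI5P4Kalpha converts substrate using 5 microM ATP (final). Incubation lasts 60 minutes at room temperature; ADP formed is read by ADP-Glo luminescence.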
# FEN1 inhibitor = human FEN1 inhibition; Recombinant FEN1 flap cleavage, fluorescence, 15 min; Potency, µM (highest dose often 114 µM), for inactives: top-dose activity change, negative = inhibition, hits mostly inhibitors; 0.35% of 390,000 active; AID 588795; also: potency is read from the fitted curve at half-maximal effect; nearly all actives have a fitted effect of over 65% in size
#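 With each library titrated from low to high concentration, compounds met 10 nM FEN1 for 15 min at room temperature before 50 nM substrate was added; readings at 0 and 15 min fed four-parameter Hill curve fits.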
# APEX1 inh = inhibitors of human APE1 endonuclease; recombinant APE1, TAMRA/BHQ-2 abasic DNA cleavage fluorescence; Potency, µM (series often up to 65.8 µM), for inactives: at the highest dose activity change, negative = inhibition, usual class: inhibitors; 0.35% of 350,000 active; AID 2517;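 also: potency is read from the fitted curve at half-maximal effect; plate controls were vehicle for no effect and reference inhibitor for full effect; nearly all actives have a fitted effect of over 55% in size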
#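 Compound pre-exposure to 0.75 nM APE1, 15 min at ambient temperature. Reaction initiated with 50 nM TAMRA/BHQ-2 THF substrate, read immediately in kinetic mode, 525 nm excitation, 598 nm emission.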
# GCN5L2 inh = blocks human GCN5L2 histone acetyltransferase; Q92830; GCN5L2 HAT assay, ThioGlo1 CoA-SH fluorescence; Potency, µM (top dose mostly 58.9 µM), for the others: top-dose activity change, negative = inhibition, usual class: inhibitors; 0.21% of 390,000 active; AID 504327; also: potency is read from the fitted curve at half-maximal effect
#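 ThioGlo1-coupled HAT assay: 20nM GCN5L2, 70uM acetyl-CoA, 75uM H3(1-25) peptide, pH 7.5. Fluorescence read at 340/540nm at start and after 20 min at room temperature.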
# * = called active by the depositor; i = inactive; ? = inconclusive; . = no result given; ! = not confirmed by another sample; [ ] = another dose, or the depositor's remark. Unless noted, calls follow the shape of the dose curve; as a rule, active = well fitted curve in the direction sought with a large enough effect; inconclusive = small, poorly fitted or top-dose-only effect, or another doubt; inactive = no such curve, though single readings can be large; an effect the other way counts as inactive or inconclusive. Unless noted, % is scaled to controls: 0 for no effect and ±100 for the full control effect.
SMILES,RECQ1 helicase,BLM inh,PI5P4Ka inh,FEN1 inhibitor,APEX1 inh,GCN5L2 inh
c1ccc2c(CCc3c[nH]c4ccccc34)ccnc2c1,.,.,.,-19%,.,.
COc1ccc2cc(-c3nc4ccc(C(=O)O)cc4[nH]3)c(=O)oc2c1,.,3%,.,-19%,.,-9%
c1ccc(N2N=C(c3cccs3)CC2c2ccco2)cc1 (stereo not drawn),?,-8%,-1,-18%,-6%,?
COc1ccc(C2C3C=CCC(C)C3C(=O)N2Cc2ccccc2)cc1Cl (stereo not drawn),-7%,-11%,.,-17%,-8%,.
CCOC(=O)OCC,5%,.,.,.,19%,.
CCCCC(=O)OCC(=O)C1(O)Cc2c(O)c3c(c(O)c2C(OC2CC(NC(=O)C(F)(F)F)C(O)C(C)O2)C1)C(=O)c1c(OC)cccc1C3=O (stereo not drawn),.,.,-6,-32%,.,.
O=C(CNC(=O)c1cccs1)NCC(=O)OCc1ccccc1Cl,-3%,-1%,.,0%,-1%,3.2µM*
CC(=O)C1=C(C)NC(SCC(=O)c2ccc(F)cc2)=C(C#N)C1CC(C)C (stereo not drawn),6%,5%,-57*,-11%,3%,-19%
O=C(O)c1cc(S(=O)(=O)Nc2ccc3oc(=O)sc3c2)ccc1O,i,3%,-60*,-23%,?,-9%
Cc1cccc(NC(=O)CN2C(=O)N/C(=C/c3ccc(-c4cccc(C(=O)O)c4C)o3)C2=O)c1,20%,-2%,-22,-14%,-4%,-10%
COC(=O)c1ccc(C)c(NC(=O)CCc2ccc(OC)c(OC)c2)c1,-5%,-2%,-5,-3%,4%,-3%
CC(=O)NC1C(OC2OC(CC(O)C3OC([N+]4=CCC(=O)NC4=O)C(O)C3O)C(O)C(O)C2NC(=O)/C=C/CCCCCCCCC(C)C)OC(CO)C(O)C1O (stereo not drawn),25%,.,.,.,-3%,-8%
COc1ccc(-c2[nH]n(-c3ccc([N+](=O)[O-])cc3)c(=O)c2C=NCc2ccc(F)cc2)cc1,-10%,1%,-3,-7%,30%,-9%
Nc1nnc(CC(=O)N/N=C/c2ccc(-c3ccccc3Cl)o2)s1,-7%,-7%,-53*,-9%,0%,57%
NN=C1c2ccccc2C(=O)C1C(=O)C(c1ccccc1)c1ccccc1 (stereo not drawn),.,.,-51*,?,.,.
CCc1ccc(NC(=O)CC2C(=O)N(c3ccc(Cl)cc3)C(=O)N2C2CCCC2)cc1 (stereo not drawn),.,-7%,.,40µM*,.,-11%
C(/Oc1ccccc1)=C1\Nn2c(nnc2-c2cc(-c3ccccc3)n[nH]2)S1,.,.,.,1%,.,.
CO[C@H]1C=CO[C@@]2(C)Oc3c(C)c(O)c4c(O)c(c5c(nc6cc(C)ccn65)c4c3C2=O)NC(=O)/C(C)=C\C=C[C@H](C)[C@H](O)[C@@H](C)[C@@H](O)[C@@H](C)[C@H](OC(C)=O)[C@@H]1C,.,.,.,.,-1%,.
Clc1ccc2c(N/N=C/c3cccnc3)ccnc2c1,-16%,27%,-2,?,-13%,-4%
COc1ccc(CNCc2ccccc2)cc1COc1ccc(NC(C)=O)cc1,.,.,.,-23%,.,.
COc1ccc(OC)c(C2=Nn3c(nnc3-c3ccc(OC)c(OC)c3)SC2)c1,-3%,-15%,.,.,-9%,.
c1ccc(-c2nc(NCC3CC3)nc3ccsc23)cc1,.,.,-2,.,.,.
CCCCOCc1cc(CN2CCN(c3cccc(Cl)c3)CC2)c(O)c2ncccc12,.,-4%,.,3%,.,20µM*
CC(C)(C)OC(=O)C[C@@H]1C/C=C\C[C@@H](CC(=O)N(CCO)Cc2ccccc2)C(=O)N[C@H](C(C)(C)C)COC1=O,.,.,1,20%,12µM*,0%
CC(C)[C@H](O)CC[C@@H](C)C1CC[C@H]2C3CC=C4C[C@@H](O)CC[C@]4(C)C3CC[C@]12C (stereo partly drawn),-10%,.,.,.,4%,-6%
SMILES,RECQ1 helicase,BLM inh,PI5P4Ka inh,FEN1 inhibitor,APEX1 inh,GCN5L2 inh
N[C@@H]1CCN(O)C1=O,-2%,-11%,.,.,3.5µM*!,-3%
CC(C)CCCC(C)CCCC(C)CCCC(C)C(=O)O (stereo not drawn),-11%,?,.,.,-1%,11µM*
C/C(N)=C(/C#N)C(=O)CSc1nc2ccccc2c(=O)n1Cc1ccc(F)cc1,2%,-25%,-58*,?,-9%,-17%
N=C1S/C(=C\c2ccc(-c3cccc(Cl)c3)o2)C(=O)N1c1nccs1,-1%,?,-63*,?,20%,36%
CCN(CC)c1ccc(/C=C/C2=C3C=CC=CC3NC=C2)cc1 (stereo not drawn),.,.,.,16µM*,.,.
CCc1ccccc1N1CSC2=C(C#N)C(c3cc(OC)c(OC)cc3OC)CC(=O)N2C1 (stereo not drawn),2%,-19%,?,4%,-1%,?
COc1ccc(CNc2nc(-c3ccc(N(C)C)cc3)nc3ccccc23)c(OC)c1,-16%,28µM*,.,.,-3%,-28%
CCc1n[nH]c(=S)n1/N=C/c1cccc2ccccc12,.,2%,1,6%,7%,-4%
CCn1c(CSc2nc3ccccc3s2)nnc1SCC(=O)c1ccc(Cl)cc1,-10%,-6%,-51*,2%,3%,-5%
N#Cc1ccc(NCCNCC(=O)N2N=CCC2C#N)nc1 (stereo not drawn),-7%,-4%,.,.,1%,15%
CC(=O)c1nn(-c2cccc(Br)c2)cc1C(=O)c1ccc(Cl)cc1,-1%,5%,4,13%,18%,-8%
COc1ccc2[nH]c(C)cc2c1,.,.,.,0%,.,.
Oc1ccc(CNc2ccccc2)c2cccnc12,-5%,-7%,-55*,-14%,3%,-2%
CCOc1ccc(NC(=O)CC2C(=O)N(c3cccc(C)c3)C(=O)N2Cc2cccs2)cc1 (stereo not drawn),.,-5%,.,6%,.,-2%
O=C(CNC(=O)C1CCCCC1)OCC(=O)c1ccccc1,.,.,.,1%,.,.
CCOCCCNC(=O)/C(C#N)=C/c1cc(Br)c(O)c(Br)c1,-1%,2%,-101*,-2%,-1%,-5%
COc1ccc2[nH]c3c4c(ccc3c2c1)C(=O)C=CC4=O,-1%,-22%,-65*,-7%,-6%,-1%
COc1ccc(C)cc1N/C(N)=N/c1nc(C)cc(C)n1,4%,-11%,-6,-5%,1%,2%
CC(C)CNc1nc(S(=O)(=O)c2ccccc2)c(Cl)s1,-22%,-7%,-7,10%,-4%,-5%
O=S(=O)(c1cccc2ccccc12)N1CCCCC1,.,-3%,4,10%,3%,-29%
Cn1c(=O)c2[nH]c(-c3ccccc3O)nc2n(C)c1=O,-17%,-6%,.,.,-5%,-7%
CC(C)CNc1nc(N)c([N+](=O)[O-])c(N2CCCCCC2)n1,.,-8%,2,45µM*,4%,0%
O=C1Nc2ccccc2/C1=N\N=C\c1ccc(O)c(O)c1,-17%,?,-56*,13µM*,?,-2%
CCOC(=O)C1CCCN(C(=O)Cn2sc3nc(C)cc(C)c3c2=O)C1 (stereo not drawn),-2%,-9%,-81*,?,0%,?
Cc1ccsc1C=Nc1ccc(O)cc1,?,?,-51*,-16%,?,0%
